The list is not random: actives were taken first. Their share in the collection is about 0.89%.
AGP1-GFP MLPCN: modulators of TOR pathway AGP1-GFP in S. cerevisiae | S. cerevisiae AGP1-GFP multiplex flow cytometry, 3 h; GFP as percent of DMSO wells | AID 2066 | GFP response vs DMSO, % at 10 µM | 320,000 tested, 0.02% active;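 active = GFP response relative to DMSO above a set limit, near screen average plus 3 SD, cut at about 150% in these data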;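 note: median GFP channel fluorescence of the gated AGP1 strain per well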
LAP4-GFP MLPCN: modulators of TOR pathway LAP4-GFP in S. cerevisiae | S. cerevisiae LAP4-GFP multiplex, flow cytometry GFP, 3 h; median GFP as percent of DMSO wells | 320,000 tested, 0.34% active | AID 2023 | GFP response vs DMSO, % at 10 µM;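 active = GFP response vs DMSO above a set limit, about the screen mean plus 3 SD, cut at about 150% in these data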
CIT2-GFP yeast: alters CIT2-GFP fluorescence in TOR pathway yeast screen; GFP response vs DMSO, % at 10 µM; 320,000 tested, 0.065% active; S. cerevisiae CIT2-GFP strain, flow cytometry, 3 h; 100 means same as DMSO wells;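 active = GFP response relative to DMSO above a set limit, near the screen mean plus 3 SD, cut at about 150% in these data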;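 note: ratio of well median GFP fluorescence to mean of DMSO wells on the plate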
MEP2 TOR yeast: yeast TOR pathway MEP2-GFP modulation; S. cerevisiae MEP2-GFP strain, flow cytometry GFP, 3 h; 100% = DMSO control level; GFP response vs DMSO, % at 10 µM; 330,000 tested, 0.51% active; AID 2016;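 active = GFP response versus DMSO above a set limit, roughly screen mean plus 3 SD, cut at about 180% in these data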;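 note: median GFP fluorescence of the barcode-gated MEP2-GFP cells per well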
RPL19A-GFP yeast: alters RPL19A-GFP fluorescence in TOR pathway yeast screen | S. cerevisiae RPL19A-GFP strain, flow cytometry, 3 h; stronger effect = lower value | percent response vs DMSO, % at 10 µM | 330,000 tested, 0.3% active | AID 2025;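 active = percent response vs DMSO below 50%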;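 note: median channel GFP fluorescence of the barcoded RPL19A-GFP strain; ratio of sample median GFP to plate DMSO average so 100% = DMSO; lower means less RPL19A-GFP as with rapamycin TOR inhibition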
LAP4-GFP pick2: second confirmation of modulators of TOR reporter LAP4-GFP in yeast; shares compounds with LAP4-GFP MLPCN; S. cerevisiae LAP4-GFP strain, flow cytometry GFP, 3 h; GFP response vs DMSO, % at 10 µM; 590 tested, 20% active;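 active = GFP signal as percent of the solvent control above about 150%, meaning raised reporter expression, limit read from the data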;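 note: ratio of well median GFP fluorescence to plate DMSO mean so 100% = DMSO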
MEP2 cherry2: second confirmation of modulators of TOR reporter MEP2-GFP in yeast; shares compounds with LAP4-GFP MLPCN; S. cerevisiae MEP2-GFP strain, flow cytometry GFP, 3 h; GFP response vs DMSO, % at 10 µM; 590 tested, 10% active;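 active = GFP signal above 150% of the solvent control wells, that is a rise of more than half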;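 note: median channel GFP fluorescence of all gated yeast cells per well; ratio of median GFP to plate DMSO average so 100% = DMSO level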
RPL19A-GFP pick2: second confirmation of modulators of TOR reporter RPL19A-GFP in yeast | S. cerevisiae RPL19A-GFP strain, flow cytometry GFP, 3 h; stronger effect = lower value; 100% means same as DMSO wells | GFP response vs DMSO, % at 10 µM | 590 tested, 3% active | shares compounds with LAP4-GFP MLPCN;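 active = under 65% GFP response relative to DMSO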;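 note: median GFP channel fluorescence per well over the all cells gate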
CIT2-GFP pick2: reconfirmed modulator of CIT2-GFP TOR reporter in yeast. GFP response vs DMSO, % at 10 µM. AID 2624. S. cerevisiae CIT2-GFP strain, flow cytometry GFP, 3 h; DMSO control wells read 100%. shares compounds with LAP4-GFP MLPCN. 590 tested, 8% active;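 active = GFP response vs DMSO above about 150%, limit read from the data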;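 note: median green fluorescence per well over all gated yeast cells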
AGP1-GFP pick2: second confirmation of modulators of TOR reporter AGP1-GFP in yeast. shares compounds with LAP4-GFP MLPCN. S. cerevisiae AGP1-GFP strain, flow cytometry GFP, 3 h. percent response vs DMSO, % at 10 µM. 590 tested, under 10 active;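 active = over 150 percent of DMSO response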;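 note: median GFP channel fluorescence over all cells without mother daughter split; sample median GFP divided by mean DMSO control so 100% equals DMSO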
Yeast autofluor: compound is autofluorescent in yeast s288c cells. 610 tested, under 10 active. S. cerevisiae s288c, 520 nm autofluorescence, flow cytometry, 3 h; stronger effect = higher value; zero means same as solvent-only cells. AID 2757. fluorescence change (kMESF span) at 33 µM. shares compounds with LAP4-GFP MLPCN;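 active = fluorescence span over the dose series, or activity score, above about 33, limit read from the data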
The depositor's hits bear a star.

`CC(=O)N1NC(=Nc2ccccc2)SC1(C)C` gave AGP1-GFP MLPCN 80, LAP4-GFP MLPCN 95, CIT2-GFP yeast 90, MEP2 TOR yeast 133, RPL19A-GFP yeast 62, LAP4-GFP pick2 115, MEP2 cherry2 101, RPL19A-GFP pick2 96, CIT2-GFP pick2 96 and AGP1-GFP pick2 98.
`CCCCNc1c(-c2ccc(SC3CCCCC3)cc2)nc2ccccn12` gave AGP1-GFP MLPCN 84, LAP4-GFP MLPCN 149, CIT2-GFP yeast 72, MEP2 TOR yeast 91 and RPL19A-GFP yeast 88.
O=C(NCCc1ccccc1)c1ccc2nc(-c3ccco3)c(-c3ccco3)nc2c1 was read as AGP1-GFP MLPCN 101, LAP4-GFP MLPCN 107, CIT2-GFP yeast 100, MEP2 TOR yeast 108 and RPL19A-GFP yeast 99.
For O=c1cc(-c2ccc(F)cc2)oc2ccccc12 the results were AGP1-GFP MLPCN 91, LAP4-GFP MLPCN 99, CIT2-GFP yeast 99, MEP2 TOR yeast 97 and RPL19A-GFP yeast 95.
`CCOC(=O)C1=C(COC(=O)CNC(=O)c2ccc(C(C)(C)C)cc2)NC(=O)NC1C` (configuration not stated) gave AGP1-GFP MLPCN 104, LAP4-GFP MLPCN 102, CIT2-GFP yeast 92, MEP2 TOR yeast 99 and RPL19A-GFP yeast 97.
Screening CCC1COCCS(=O)(=O)N1Cc1ccc(F)cc1 (configuration not stated) returned AGP1-GFP MLPCN 100, LAP4-GFP MLPCN 92, CIT2-GFP yeast 95, MEP2 TOR yeast 91 and RPL19A-GFP yeast 97.
Screening COc1ccccc1OCCCCCc1c(C)n[nH]c1C returned AGP1-GFP MLPCN 95, LAP4-GFP MLPCN 104, CIT2-GFP yeast 91, MEP2 TOR yeast 108 and RPL19A-GFP yeast 102.
CCOc1ccccc1NC1=C(Cl)C(=O)N(c2ccc(OC)cc2)C1=O was read as AGP1-GFP MLPCN 94, LAP4-GFP MLPCN 103, CIT2-GFP yeast 97, MEP2 TOR yeast 99 and RPL19A-GFP yeast 100.
For C=CCn1cc(C(=O)N2CCN(c3ccccc3)CC2)c(=O)c2cc(S(=O)(=O)N3CCCC3)ccc21 the results were AGP1-GFP MLPCN 102, LAP4-GFP MLPCN 103, CIT2-GFP yeast 103, MEP2 TOR yeast 103 and RPL19A-GFP yeast 98.
`Cc1cccc(NC(=O)c2nc[nH]c2C(=O)N[C@@H](C)C(=O)OC(C)(C)C)c1` gave AGP1-GFP MLPCN 78, LAP4-GFP MLPCN 160*, CIT2-GFP yeast 77, MEP2 TOR yeast 90, RPL19A-GFP yeast 97, LAP4-GFP pick2 110, MEP2 cherry2 98, RPL19A-GFP pick2 94, CIT2-GFP pick2 92 and AGP1-GFP pick2 95.
Screening COc1ccccc1-c1nc2s/c(=C\c3cccs3)c(=O)n2n1 returned AGP1-GFP MLPCN 80, LAP4-GFP MLPCN 180*, CIT2-GFP yeast 79, MEP2 TOR yeast 102, RPL19A-GFP yeast 94, LAP4-GFP pick2 126, MEP2 cherry2 108, RPL19A-GFP pick2 104, CIT2-GFP pick2 110, AGP1-GFP pick2 95 and Yeast autofluor 0.4.
`CN1C(=O)/C(=N\OC(=O)c2cccc3ccccc23)c2ccccc21` gave AGP1-GFP MLPCN 75, LAP4-GFP MLPCN 207*, CIT2-GFP yeast 82, MEP2 TOR yeast 106, RPL19A-GFP yeast 92 and Yeast autofluor 0.4.
Screening CC1(C)CNC(=O)c2sc(N3CCCCC3)nc2C1 returned AGP1-GFP MLPCN 98, LAP4-GFP MLPCN 96, CIT2-GFP yeast 100, MEP2 TOR yeast 98 and RPL19A-GFP yeast 95.
For COc1cccc(/C=N/Nc2nc(Nc3ccc([N+](=O)[O-])cc3)nc(N3CCCC3)n2)c1O the results were AGP1-GFP MLPCN 106, LAP4-GFP MLPCN 105, CIT2-GFP yeast 102, MEP2 TOR yeast 108 and RPL19A-GFP yeast 102.
`C#CCOCCOCCOCCNc1nc(N2CCN(C(=O)CCCCCCCCCCNC(=O)[C@H]([C@@H](C)CC)n3cc(CCCCCN)nn3)CC2)nc(N2CCN(C(=O)CCCCCCCCCCNC(=O)[C@H]([C@@H](C)CC)n3cc(CCCCN=C(N)N)nn3)CC2)n1` gave AGP1-GFP MLPCN 76, LAP4-GFP MLPCN 128, CIT2-GFP yeast 84, MEP2 TOR yeast 87 and RPL19A-GFP yeast 89.
For CCC1(CC)NC(=O)N(CC(=O)OCC(=O)c2ccccc2OC)C1=O the results were AGP1-GFP MLPCN 108, LAP4-GFP MLPCN 101, CIT2-GFP yeast 104, MEP2 TOR yeast 105 and RPL19A-GFP yeast 102.
`O=C(CCl)c1ccc2c(c1)CCN2C(=O)C1CC1` gave AGP1-GFP MLPCN 108, LAP4-GFP MLPCN 159*, CIT2-GFP yeast 82, MEP2 TOR yeast 95 and RPL19A-GFP yeast 103.
CCOC(=O)C1CCCN(C(=O)CCCn2nnnc2CN2CCC(C)CC2)C1 (configuration not stated) was read as AGP1-GFP MLPCN 89, LAP4-GFP MLPCN 80, CIT2-GFP yeast 96, MEP2 TOR yeast 105 and RPL19A-GFP yeast 101.
For CCNC(=O)O/N=C1\CCCCC1c1ccc([N+](=O)[O-])cc1[N+](=O)[O-] (configuration not stated) the results were AGP1-GFP MLPCN 99, LAP4-GFP MLPCN 97, CIT2-GFP yeast 108, MEP2 TOR yeast 104 and RPL19A-GFP yeast 107.
For COC(=O)[C@]1(C)N[C@H](CN(C)C(=O)Nc2ccc(C)cc2)[C@@H]2C(=O)N(C)C(=O)[C@@H]21 the results were AGP1-GFP MLPCN 84, LAP4-GFP MLPCN 84, CIT2-GFP yeast 88, MEP2 TOR yeast 93 and RPL19A-GFP yeast 84.
